Bioassay records: PubChem BioAssay, National Center for Advancing Translational Sciences (NCATS)
PI4K2A inh: blocks human PI4K2A kinase activity; hit rate 0.13% among 420,000; activity change, negative = inhibition, % at 76.9 µM; purified PI4K2A, ADP-Glo luminescence, 1 h; hits give low values; in the data active = activity change below about -50%; inconclusive = mostly about -30% to -49%;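 also: -100% = wells without enzyme as full effect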
Target sequence (Q9BTU6 whole entry, looked up): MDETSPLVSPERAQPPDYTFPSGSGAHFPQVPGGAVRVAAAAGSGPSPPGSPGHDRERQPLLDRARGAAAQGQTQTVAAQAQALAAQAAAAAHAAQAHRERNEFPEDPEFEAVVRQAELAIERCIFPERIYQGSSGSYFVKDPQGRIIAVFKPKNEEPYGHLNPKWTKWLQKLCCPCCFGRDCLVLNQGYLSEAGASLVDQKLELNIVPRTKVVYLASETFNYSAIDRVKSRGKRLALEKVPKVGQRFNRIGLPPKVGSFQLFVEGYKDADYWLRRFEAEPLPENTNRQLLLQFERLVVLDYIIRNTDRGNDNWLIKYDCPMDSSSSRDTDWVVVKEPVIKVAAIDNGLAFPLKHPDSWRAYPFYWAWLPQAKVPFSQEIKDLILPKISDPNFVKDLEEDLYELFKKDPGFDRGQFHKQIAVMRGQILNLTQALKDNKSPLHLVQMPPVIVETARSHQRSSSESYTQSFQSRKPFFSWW
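In this quantitative HTS, ADP production by PI4K2A was quantified luminescently after 1 h at ambient temperature; 100 microM adenosine served as plate-quality control.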
D3 antag: D3 dopamine receptor (human) antagonism | P35462 | D3R cells, DiscoveRx beta-arrestin luminescence, antagonist mode; hits give low values | hit rate 2.5% among 360,000 | AID 652054 | max response, negative = inhibition, %; in the data active = max response below about -50%; inconclusive = no clear call, values can overlap the other calls; also: % is scaled to controls: 0 for no effect and ±100 for the full control effect
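Cells expressing the human receptor were seeded at 1500 cells/well, incubated overnight at 37 degrees C in 5% CO2, then exposed to library compounds with dopamine controls for 90 minutes at 37 degrees C before luminescent detection.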
D3 ag: D3 dopamine receptor (human) agonism | P35462 | max activation, % | D3R DiscoveRx beta-arrestin cells, luminescence, 90 min | hit rate 0.58% among 410,000; in the data active = max activation above about 30%; also: 0% is about no effect
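Agonist mode: compounds and dopamine controls were applied to plated cells for 90 min at 37 degrees C after an overnight attachment at 1500 cells/well. Luminescent read-out followed 30 - 60 minutes at room temperature with DiscoveRx detection reagent.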
LDHA block: inhibitors of human lactate dehydrogenase A; purified LDHA, NADH/diaphorase-resazurin fluorescence; hits give low values; activity change, % (values are at about 110 or 230 µM); hit rate 0.15% among 480,000; P00338; in the data active = activity change below about -30%; inconclusive = mostly about -25% to -30%;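 also: plate controls were DMSO wells for no effect and wells without enzyme for full effect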
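Human LDH5 at 2 nM final in Tris HCl pH 7.4 with 0.06 mM NADH and 0.2 mM pyruvate, reacted 5 minutes at room temperature. Remaining NADH coupled via diaphorase/resazurin; resorufin fluorescence read at 0 and 20 minutes, normalized to enzyme-free and DMSO wells.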
PI5P4K alpha inh: blocks human PI5P4K alpha kinase activity | PI5P4Kalpha enzyme, ADP-Glo luminescence, 60 min; hits give low values | max response, % | hit rate 1.2% among 330,000 | AID 652105; active = max response of -50% or lower; inconclusive = between -30% and -50%; inactive = -30% or higher; also: value at the top dose of about 77 µM; % is scaled to controls: 0 for no effect and ±100 for the full control effect
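Human PI5P4Kalpha with substrate in 0.038 M HEPES pH 7.4, 0.28 mM EGTA, 0.1% CHAPS, 5% DMSO; reaction started with 5 microM ATP (final), 60 min at room temperature. ADP formed read by ADP-Glo luminescence.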
An asterisk follows results filed as active; u = inconclusive; x = not tested or not shown; ! = not active in a repeat. Only some compounds are listed: those with a hit (about 3.3% of all), similar ones and a draw of the others.

SMILES | PI4K2A inh | D3 antag | D3 ag | LDHA block | PI5P4K alpha inh
N#CCCN1CCN(S(=O)(=O)c2ccc(S(=O)(=O)N3CCCCCC3)cc2)CC1 | 3 | -11 | -9 | -7 | 3
Cc1ccc(/C=C/C(=O)N2CCN(S(=O)(=O)c3ccc(C)c(C)c3)CC2)o1 | -21 | u | -9 | 8 | -74*
O=C1CC(C(=O)Nc2ccccc2)c2c(nc(SCc3ccccc3Cl)[nH]c2=O)N1 (configuration not stated) | x | x | x | 10 | x
O=C1NC(=Nc2cccc(O)c2)S/C1=C\c1cccc([N+](=O)[O-])c1 | 5 | 9 | 3 | -14 | -70*
Cc1cnc(CN(C)C(=O)c2ccc3oc(Cc4ccc(Cl)cc4)nc3c2)[nH]1 | 9 | -57* | -5 | -2 | 2
CCCCNC[C@@]12CO[C@H](c3ccc(Cl)cc3)N1[C@@H](c1ccc(Cl)cc1)SC2 | -3 | x | x | x | x
Cc1sc2nc(N(CCO)CCO)n3nc(-c4ccccc4)nc3c2c1C | x | x | x | 1 | x
CC(=O)Nc1ccc(Nc2nc(-c3cc4ccccc4oc3=O)cs2)cc1 | 1 | 13 | 13 | -11 | u
CN(C)CCCNc1oc(-c2ccccc2Cl)nc1S(=O)(=O)c1ccc(F)cc1 | 6 | -61* | -23 | 0 | 0
C=C=Cn1c(C2CC(=O)N(c3cccc(C(F)(F)F)c3)C2)nc2ccccc21 (configuration not stated) | x | x | x | 8 | x
CC(=O)C(Sc1nn(C)c(=S)s1)C(=O)Nc1ccccc1 (configuration not stated) | -7 | -30 | -8 | -6 | -83*
Oc1c(CN2CCCCC2)cc(COCc2ccccc2)c2cccnc12 | -10 | -125* | -9 | 6 | -2
CCc1ccc(NC(=O)c2nn(-c3ccc(F)cc3)c(=O)cc2OC)cc1 | x | x | x | -1 | x
COc1cc([C@@H]2Oc3cc(C4Oc5cc(O)cc(O)c5C(=O)[C@H]4O)ccc3O[C@H]2CO)ccc1O (some centres not stated) | -4 | 21 | -4 | -3 | -52*
Cc1ccc(Sc2ccc(CN3CCCCC3)cc2[N+](=O)[O-])cc1 | -4 | -106* | -1 | -3 | -2
Cc1onc(-c2ccccc2)c1-c1nnc(CSc2nnnn2C)o1 | x | x | x | 4 | x
Cc1ccc(Cl)cc1N1CCN(S(=O)(=O)c2ccc3c(c2)CC(=O)N3C)CC1 | -2 | -14 | 69*! | -3 | -6
CCNC(=O)C(=O)NCCC1CCCCN1S(=O)(=O)c1cccs1 (configuration not stated) | 0 | -54* | -10 | -6 | 5
CC1C(c2ccccc2)=[N+]([O-])C(C)(c2ccc(Cl)cc2)N1O (configuration not stated) | x | x | x | 10 | x
O=C1CCCC2=C1C(c1ccc(Br)cc1)c1c([nH]c(=S)[nH]c1=O)N2 (configuration not stated) | -8 | -80* | 3 | -13 | -75*
O=C(CCN1CCN(c2ccccc2)CC1)Nc1ccc(OCc2ccccc2)cc1 | -5 | -9 | 35* | 0 | 0
N#Cc1ccccc1Cn1c(=O)n(CCC(=O)NCc2ccccc2Cl)c(=O)c2sccc21 | x | x | x | -5 | x
Cc1cccc(N2N=C(C(=O)Nc3ccc(C)c(S(=O)(=O)N4CCCCCC4)c3)CCC2=O)c1 | x | x | x | 4 | x
CCCCn1c(=S)[nH]c2c(=O)n(C)c(=O)n(C)c21 | 5 | 0 | -6 | -2 | -73*
COc1ccccc1N1CCN(Cc2ccco2)CC1 | 2 | -76* | -9 | -18 | x
SMILES | PI4K2A inh | D3 antag | D3 ag | LDHA block | PI5P4K alpha inh
CCCn1c(=S)[nH]c2cc(C(=O)N3CCN(c4ccccc4)CC3)ccc2c1=O | -3 | 7 | 8 | -3 | -5
C=CCOc1ccc(C=O)cc1 | x | x | x | 5 | x
Cc1ccc(NC2=C/C(=N/S(=O)(=O)c3cccs3)c3ccccc3C2=O)cc1C | -1 | 0 | -3 | 16 | -3
CCOc1ccc(N2CC(C(=O)Nc3nnc(Cc4ccc(OC)c(OC)c4)s3)CC2=O)cc1 (configuration not stated) | 1 | 7 | 5 | -4 | -10
Cc1occc1-c1nnc(SCC(=O)Nc2nc(-c3ccccc3)cs2)o1 | 6 | 14 | 12 | 0 | x
COc1ccc(NC(=S)N(CCCN2CCCC2)Cc2cccs2)cc1 | 6 | -64* | -27 | -1 | 14
Cc1cc2c(cc1C)NC(c1c(C)n(C)n(-c3ccccc3)c1=O)C1=C(CC(C)(C)CC1=O)N2 (configuration not stated) | -1 | -93* | -2 | 7 | 1
